Active and inactive are the calls of the source.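 How the source made its calls: active means average half-effect concentration of 10 µM or less in every one of the four cell panels; inactive means the rest.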
system: HL-1; experiment: cardiomyocyte survival under oxidative or metabolic stress – cell-based, panel, H9c2 and HL-1, H2O2, 2-deoxyglucose, ATP luminescence, SAR follow-up (AID 651642); settings: H9c2/HL-1 cardiomyocyte 2-deoxyglucose damage, mean of runs, with 2-deoxyglucose

Compound | outcome
COc1ccc2c(c1OC)C(=O)N1c3ccccc3C(=O)N(Cc3ccncc3)C21 (configuration not stated) | inactive
COC(=O)CNC(=O)c1cccc(NC(=O)c2cc(-c3cc(OC)c(OC)c(OC)c3)nc3ccccc23)c1 | active
COc1cc(-c2cc(C(=O)Nc3cccc(C(=O)NC4CC4)c3)c3ccccc3n2)cc(OC)c1OC | active
CCOC(=O)c1cccc(NC(=O)c2cc(-c3cc(OC)c(OC)c(OC)c3)nc3ccccc23)c1 | inactive
CCOC(=O)c1cccc(NC(=O)CNC(=O)c2cc(-c3cc(OC)c(OC)c(OC)c3)nc3ccccc23)c1 | inactive
COc1cc(-c2cc(C(=O)Nc3cccc(C(C)=O)c3)c3ccccc3n2)cc(OC)c1OC | active
CCOC(=O)c1cccc(NC(=O)c2cc(-c3cc(OC)c(OC)c(OC)c3)nc3ccc(F)cc23)c1 | inactive
COc1cc(-c2cc(C(=O)Nc3cccc(C#N)c3)c3ccccc3n2)cc(OC)c1OC | inactive
COc1cc(-c2cc(C(=O)NCC(=O)Nc3cccc(C(C)=O)c3)c3cc(Br)ccc3n2)cc(OC)c1OC | active
COc1ccc2c(c1OC)C(=O)N1c3ccccc3C(=O)N(Cc3ccccc3)C21 (configuration not stated) | inactive
COc1cc(-c2cc(C(=O)Nc3cccc(C(C)=O)c3)c3cc(Br)ccc3n2)cc(OC)c1OC | inactive
CCOC(=O)c1ccc(NC(=O)c2cc(-c3cc(OC)c(OC)c(OC)c3)nc3ccccc23)cc1 | inactive
CCOC(=O)c1cccc(NC(=O)CNC(=O)c2cc(-c3cc(OC)c(OC)c(OC)c3)nc3c(Cl)cccc23)c1 | inactive
COc1ccc2c(c1OC)C(=O)N1c3ccccc3C(=O)N(Cc3ccccc3F)C21 (configuration not stated) | active
COc1cc(-c2cc(C(=O)Nc3cccc(C(=O)N4CCOCC4)c3)c3ccccc3n2)cc(OC)c1OC | inactive
COc1cc(-c2cc(C(=O)NCC(=O)Nc3cccc(C(C)=O)c3)c3cc(F)ccc3n2)cc(OC)c1OC | active

Compound | outcome
COc1ccc2nc(-c3cc(OC)c(OC)c(OC)c3)cc(C(=O)NCC(=O)Nc3cccc(C(C)=O)c3)c2c1 | active
CCOC(=O)c1cccc(NC(=O)CNC(=O)c2cc(-c3cc(OC)c(OC)c(OC)c3)nc3ccc(C)cc23)c1 | active
COc1cc(-c2cc(C(=O)Nc3cccc(C(=O)N(C)C)c3)c3ccccc3n2)cc(OC)c1OC | inactive
COc1ccc2c(c1OC)C(=O)N1c3ccccc3C(=O)N(Cc3c(Cl)cccc3Cl)C21 (configuration not stated) | inactive
COc1cc(-c2cc(C(=O)Nc3cccc(-c4nn[nH]n4)c3)c3ccccc3n2)cc(OC)c1OC | inactive
COc1ccc2c(c1OC)C(=O)N1c3ccccc3C(=O)N(Cc3ccccn3)C21 (configuration not stated) | inactive
COc1cc(-c2cc(C(=O)NCC(=O)Nc3ccc(C(C)=O)cc3)c3cc(C)ccc3n2)cc(OC)c1OC | active
COc1cc(-c2cc(C(=O)NCC(=O)Nc3cccc(C(C)=O)c3)c3cccc(Cl)c3n2)cc(OC)c1OC | active
COc1ccc2c(c1OC)C(=O)N1c3ccccc3C(=O)N(Cc3cccc(C)c3)C21 (configuration not stated) | inactive
COc1ccc2c(c1OC)C(=O)N1c3ccccc3C(=O)N(Cc3ccccc3C)C21 (configuration not stated) | active
CCOC(=O)c1cccc(NC(=O)c2cc(-c3cc(OC)c(OC)c(OC)c3)nc3cc(Cl)ccc23)c1 | inactive
COc1ccc(NC(=O)CNC(=O)c2cc(-c3cc(OC)c(OC)c(OC)c3)nc3ccccc23)cc1 | active
CCOC(=O)c1cccc(NC(=O)CNC(=O)c2cc(-c3cc(OC)c(OC)c(OC)c3)nc3ccc(Br)cc23)c1 | active
COc1ccc2c(c1OC)C(=O)N1c3ccccc3C(=O)N(Cc3ccc(F)cc3)C21 (configuration not stated) | inactive
COc1ccc2c(c1OC)C(=O)N1c3ccccc3C(=O)N(Cc3cccc(F)c3)C21 (configuration not stated) | active
COc1cc(-c2cc(C(=O)Nc3cccc(C(=O)O)c3)c3ccccc3n2)cc(OC)c1OC | inactive

— PubChem BioAssay AID651642 (Sanford-Burnham Center for Chemical Genomics, 2012)
